Results reported in PubChem BioAssay (NCI).
This is part of a sample that, as a whole, favours compounds with a hit. Of some 83,000 tested, about 20% had one in any assay.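 In brief: 96-well plates, 48 h treatment, single concentration, percent growth endpoint.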 Active and inactive are the calls of the source. The calls were made as follows: active = growth percent below 10; inactive = the rest.

Columns and labels:
Experiment in all cases: NCI-60 one-dose screen, 48 h (100 = growth as untreated, 0 = no growth, -100 = all killed)
Settings in all cases: 10 µM unless noted
DU-145 prostate = test system: DU-145 prostate
K-562 leukemia = test system: K-562 leukemia
MALME-3M melanoma = test system: MALME-3M melanoma
MDA-MB-231 breast = test system: MDA-MB-231 breast
RXF 393 renal = test system: RXF 393 renal
SF-268 CNS = test system: SF-268 CNS
SF-295 CNS = test system: SF-295 CNS
SF-539 CNS = test system: SF-539 CNS
UACC-257 melanoma = test system: UACC-257 melanoma
M14 melanoma = test system: M14 melanoma

Measured: growth

Nc1c(C(=O)Nc2cccc3ccccc23)sc2nc3c(cc12)CCCCC3
inactive: DU-145 prostate 18.4% | MALME-3M melanoma 75.7% | MDA-MB-231 breast 49.4% | RXF 393 renal 17.5% | SF-268 CNS 46.3% | SF-295 CNS 21.1% | UACC-257 melanoma 63%
active: K-562 leukemia 8.68% | SF-539 CNS -1.19% | M14 melanoma 1.3%

O=C1CC23OC(C(O)c4ccccc4N12)C1C(c2ccccc2)=NOC13 (stereo not given)
inactive: DU-145 prostate 81.9% | K-562 leukemia 16.1% | MALME-3M melanoma 49.8% | MDA-MB-231 breast 52.9% | RXF 393 renal 71.5% | SF-268 CNS 64.1% | SF-295 CNS 42.3% | SF-539 CNS 50% | UACC-257 melanoma 89.2% | M14 melanoma 16.1%

C=C(C)[C@@H]1CC[C@]2(C(=O)NCCCO)CC[C@]3(C)[C@H](CC[C@@H]4[C@@]5(C)CCCNC(C)(C)[C@@H]5CC[C@]43C)[C@@H]12
active: K-562 leukemia 3.26% | MALME-3M melanoma -74.4% | UACC-257 melanoma -44.2%
inactive: DU-145 prostate 89.1% | MDA-MB-231 breast 49% | RXF 393 renal 58.2% | SF-268 CNS 77.9% | SF-295 CNS 89.3% | SF-539 CNS 70.4% | M14 melanoma 33.7%

N#CC1(C#N)C2=C(CCCC2)NC(c2c(F)cccc2Cl)C1(C#N)C#N (stereo not given)
inactive: DU-145 prostate 89.7% | K-562 leukemia 25.8% | MALME-3M melanoma 74.7% | MDA-MB-231 breast 87.5% | RXF 393 renal 78.2% | SF-268 CNS 89.9% | SF-295 CNS 81.3% | SF-539 CNS 50.1% | UACC-257 melanoma 75.2% | M14 melanoma 49.5%

CCCNc1nc(C)[nH]c(=O)c1S
inactive: DU-145 prostate 91.3% | K-562 leukemia 95% | MALME-3M melanoma 112% | MDA-MB-231 breast 103% | RXF 393 renal 118% | SF-268 CNS 101% | SF-295 CNS 119% | SF-539 CNS 115% | UACC-257 melanoma 108% | M14 melanoma 109%

COc1ccc(C2N(c3cc(OC)c(OC)c(OC)c3)C(=O)C2(F)F)cc1F (stereo not given)
inactive: DU-145 prostate 25.2% | K-562 leukemia 10.5% | MALME-3M melanoma 64.1% | MDA-MB-231 breast 54% | RXF 393 renal 49.4% | SF-268 CNS 52.9% | SF-295 CNS 48.3% | SF-539 CNS 21.6% | UACC-257 melanoma 50% | M14 melanoma 24.2%

NCCCn1c2c(c3cc(-c4ccn[nH]4)ccc3c1=O)C(=O)c1ccccc1-2
active: K-562 leukemia 6.99%
inactive: DU-145 prostate 33.8% | MALME-3M melanoma 75.2% | MDA-MB-231 breast 68.1% | RXF 393 renal 79.5% | SF-268 CNS 52.8% | SF-295 CNS 61.7% | SF-539 CNS 75.2% | UACC-257 melanoma 102% | M14 melanoma 74.8%

COc1ccc(/C=C/C(=O)/C=C(/C=C/c2ccc(OC)c(OC)c2)OB(F)F)cc1OC
active: RXF 393 renal -10.8%
inactive: DU-145 prostate 35.1% | K-562 leukemia 17.4% | MALME-3M melanoma 25.4% | MDA-MB-231 breast 21% | SF-268 CNS 34.9% | SF-295 CNS 69.4% | SF-539 CNS 28.8% | UACC-257 melanoma 59.1% | M14 melanoma 11.1%

COCCOCCOCc1n(Cc2ccc3ccccc3n2)c2ccccc2[n+]1Cc1ccc2ccccc2n1
inactive: DU-145 prostate 35.4% | K-562 leukemia 19.1% | MDA-MB-231 breast 17.9% | RXF 393 renal 66.9% | SF-268 CNS 22.7% | SF-295 CNS 52.3% | SF-539 CNS 26.7% | M14 melanoma 26%
active: MALME-3M melanoma 5.23% | UACC-257 melanoma -5.39%

Nc1ccccc1NC(=O)c1ccc(CSc2nc(N3CCOCC3)c3cccn3n2)cc1
active: DU-145 prostate 9.93% | K-562 leukemia 5.46% | RXF 393 renal -6.46% | SF-268 CNS 4.84% | SF-295 CNS 2.8% | UACC-257 melanoma -3.3% | M14 melanoma 5.11%
inactive: MALME-3M melanoma 30.9% | MDA-MB-231 breast 18.8% | SF-539 CNS 15.2%

C#C[C@@]1(O)[C@@H](CO)O[C@@H](n2cc(Cl)c3c(N)ccnc32)[C@@H]1O
inactive: DU-145 prostate 56.1% | K-562 leukemia 42.8% | MALME-3M melanoma 82.3% | MDA-MB-231 breast 57.4% | RXF 393 renal 106% | SF-268 CNS 87.4% | SF-295 CNS 81.9% | SF-539 CNS 89.3% | UACC-257 melanoma 89.2% | M14 melanoma 85.3%

CN(C)C(CNc1oc(-c2cccc3ccccc23)nc1C#N)c1ccco1 (stereo not given)
inactive: DU-145 prostate 98.7% | K-562 leukemia 74.5% | MALME-3M melanoma 98% | MDA-MB-231 breast 107% | RXF 393 renal 99.3% | SF-268 CNS 91.4% | SF-295 CNS 90.1% | SF-539 CNS 102% | UACC-257 melanoma 98.5% | M14 melanoma 91.9%

COc1ccc([C@H]2[C@@H](F)C(=O)N2c2cc(OC)c(OC)c(OC)c2)cc1F
inactive: MALME-3M melanoma 74% | MDA-MB-231 breast 19.6% | RXF 393 renal 28.8% | SF-268 CNS 33.1% | SF-295 CNS 18.6% | UACC-257 melanoma 38.7%
active: DU-145 prostate 9.46% | K-562 leukemia 9.45% | SF-539 CNS 4.17% | M14 melanoma 1.91%

C#Cc1ccccc1NC(=O)c1sc2nc3c(cc2c1N)CCCCCC3
active: MALME-3M melanoma 8.8% | MDA-MB-231 breast 5.3%
inactive: DU-145 prostate 50% | K-562 leukemia 74.5% | RXF 393 renal 92.9% | SF-268 CNS 48.5% | SF-295 CNS 75.7% | SF-539 CNS 62.2% | UACC-257 melanoma 96% | M14 melanoma 56.5%

NS(=O)(=O)c1ccc(C2C3=C(CCCC3=O)OC3=C2C(=O)c2ccccc2C3=O)cc1 (stereo not given)
active: DU-145 prostate -99.1% | K-562 leukemia -43.3% | MALME-3M melanoma -97.4% | MDA-MB-231 breast 5% | RXF 393 renal -90% | SF-268 CNS -42.6% | SF-295 CNS -80.3% | SF-539 CNS -88.5% | UACC-257 melanoma -90.3% | M14 melanoma -95%

c1ccc(-c2n(Cc3ccc4ccccc4n3)cc[n+]2Cc2ccc3ccccc3c2)cc1
active: K-562 leukemia 5.02% | MALME-3M melanoma -20% | MDA-MB-231 breast -6.39% | RXF 393 renal -8.14% | SF-295 CNS -7.2% | UACC-257 melanoma -27.1% | M14 melanoma -24.8%
inactive: DU-145 prostate 28.2% | SF-268 CNS 20.5% | SF-539 CNS 11.5%

Cc1cnc(-c2ccc(-c3ccc(NC(=O)Nc4c(F)cc(F)cc4F)cc3F)c3c2C(=O)NC3)[nH]1
active: DU-145 prostate 7.83% | MALME-3M melanoma -3.16%
inactive: K-562 leukemia 22.1% | MDA-MB-231 breast 36.5% | RXF 393 renal 21.5% | SF-268 CNS 39.2% | SF-295 CNS 58.8% | SF-539 CNS 56.1% | UACC-257 melanoma 43.8% | M14 melanoma 16.1%

COC(=O)c1cncc(C(=O)Nc2ccc(-n3cnc4ccccc43)cc2)c1
inactive: DU-145 prostate 105% | K-562 leukemia 94.5% | MALME-3M melanoma 124% | MDA-MB-231 breast 94% | RXF 393 renal 100% | SF-268 CNS 91.9% | SF-295 CNS 100% | SF-539 CNS 95.9% | UACC-257 melanoma 104% | M14 melanoma 102%

O=CN1N=C(c2ccc(Cl)cc2)CC1c1cccc(Nc2ccnc3cc(C(F)(F)F)ccc23)c1 (stereo not given)
inactive: DU-145 prostate 70.1% | K-562 leukemia 24.9% | MALME-3M melanoma 77.5% | MDA-MB-231 breast 80.7% | RXF 393 renal 71.4% | SF-268 CNS 58.9% | SF-295 CNS 51.4% | SF-539 CNS 78.7% | UACC-257 melanoma 52.1% | M14 melanoma 74%

Cc1cccc(C)c1NC(=O)CN(CC(C)C)CC(O)COc1ccccc1 (stereo not given)
inactive: DU-145 prostate 111% | K-562 leukemia 96% | MALME-3M melanoma 103% | MDA-MB-231 breast 93.5% | RXF 393 renal 103% | SF-268 CNS 102% | SF-295 CNS 88% | SF-539 CNS 97.6% | UACC-257 melanoma 110% | M14 melanoma 87.8%

C=C(C)[C@@H]1CC[C@]2(C(=O)OCCCC[P+](c3ccccc3)(c3ccccc3)c3ccccc3)CC[C@]3(C)[C@H](CC[C@@H]4[C@@]5(C)CC[C@H](OC(=O)C(Cl)Cl)C(C)(C)[C@@H]5CC[C@]43C)[C@@H]12
active: K-562 leukemia -35.9% | MALME-3M melanoma -85.7% | MDA-MB-231 breast -49.8% | RXF 393 renal -80.8% | SF-268 CNS -15.7% | SF-295 CNS -76.9% | SF-539 CNS -44.2% | UACC-257 melanoma -61% | M14 melanoma -56.1%
inactive: DU-145 prostate 14.4%
